Laboratory results as given in PubChem BioAssay (EPA / NIEHS).
Active and inactive are the calls of the source. Rule for the calls: active = hit-call score of the fitted dose curve at least 0.9, where 1 is the maximum; inactive = score below 0.9.

Read-out: matrix metalloproteinase-1 (MMP1), MMP1 (gene 4312)
Experiment: LTEA_HepaRG_MMP1: Life Technologies and Expression Analysis (LTEA) Assay for matrix metalloproteinase-1 (MMP1) using HepaRG (AID 2283658)
Settings: mRNA level, 48 h; actives raise or lower the signal
Description: LTEA_HepaRG is a cell based, multiplexed-readout assay that uses HepaRG, a human liver cell line, with measurements taken at 48 hours after chemical dosing on a 96-well plate.LTEA_HepaRG_MMP1 is one of 102 assay component(s) measured in the LTEA HepaRG cell culture assay. It is a marker of Fibrosis.Data from the assay component LTEA_HepaRG_MMP1 was analyzed into 1 endpoint. This assay endpoint, LTEA_HepaRG_MMP1, was analyzed with bidirectional fitting relative to DMSO as the negative control and baseline of activity. Using a type of inducible reporter, measures of mRNA induction for gain or loss-of-signal activity can be used to understand regulation of transcription factor activity. To generalize the intended target to other relatable targets, this assay endpoint is annotated to the protease intended target family, where the subfamily is matrix metalloproteinase.
A total of 1060 chemcials from the ToxCast library were tested in eight-point concentration-response experiments. Cell culture and cytotoxicity assays were conducted at Thermo Fisher Scientific's Custom Services facility (Madison, WI). A single lot of human HepaRG cells (Thermo Fisher Scientific, Frederick, MD) was used for the cell culture experiments. 96-well format collagen type I coated plates of human HepaRG cells were prepared using established methods. Briefly, cryopreserved HepaRG cells were thawed, plated at a density of approximately 100,000 cells/well in HepaRG Thaw, Plate, and General Purpose media (HPRG770, Thermo Fisher Scientific), and incubated for 48 hours. 0.5% DMSO was selected as vehicle control to balance the requisite need of DMSO in HepaRG cultures to maintain differentiation (for example, baseline metabolism, proportions of hepatocytes vs. cholangiocytes), while enabling further hepatic receptor pathway activation (for example, PXR and CAR) in response to chemical exposure. 48 hours after plating, the culture medium was replaced with HepaRG Serum-Free Incudtion Media. Cells were exposed to each test chemical in duplicate and maintained in CO2 incubators for another 48 hours. Chemical plates were thawed to room temperature and 200x concentrations of treatment groups were prepared. 8-point conentration-reponse curves were made with the highest exposure at 100 uM, followed by half-log dilutions, all in 0.5% DMSO. Each test plate contained variouse controls, induction positive controls (1mM phenobarbital), cytotoxicity positive controls ([…] aflatoxin B1), vehicle controls (0.5% DMSO), and total lysis controls (0.5% DMSO). Cell morphology images were taken using an Essen IncuCyte FLR automated microscope, with six 96-well plates imaged in about 24 minutes. Images were captured and exported and JPEG files. Spent culture media was transfered to black-well plates for the LDH assay, and remaining media was sorted at -80 C for later use. Cells were treated with RLT buffer and frozen until shipped for gene expression analysis. Total RNA was isolated from the cell suspension in 75 uL of Buffer RLT (Qiagen, Germantown, MD 20874) by Quintiles/Expression Analysis (Durham, NC) using a custom isolation procedure. Total RNA from each plate well was transferred to a preamplification plate. Fluidigm's 96.96 Dynamic ArrayTM (Fluidigm, Amsterdam, the Netherlands) technology was used for gene expression analyses by quantitative reverse transcription polymerase chain reaction (qRT-PCR, performed by Quintiles/Expression Analysis, Durham, NC)89. Standard TaqManTM Assays (Applied Biosystems/ThermoFisher Scientific, Foster City, CA) were used to assess the expression of 93 genes selected based on their selectivity and sensitivity to important hepatic receptors known to be modulated by environmental chemicals; importance in human hepatocyte functionality; and hepatotoxicity. […]

SMILES | outcome
CC1(C(=O)Nc2ccc(O)c(Cl)c2Cl)CCCCC1 | inactive
CCOP(=S)(OCC)Oc1ccc2c(C)c(Cl)c(=O)oc2c1 | inactive
CNC(=O)Oc1cccc2c1OC(C)(C)O2 | inactive
CC(COc1ccc(Oc2ccccc2)cc1)Oc1ccccn1 (stereo not given) | inactive
CCCCN(CC)c1c([N+](=O)[O-])cc(C(F)(F)F)cc1[N+](=O)[O-] | inactive
CC[C@H](C)[C@H]1O[C@]2(C=C[C@@H]1C)C[C@@H]1C[C@@H](C/C=C(\C)[C@@H](O[C@H]3C[C@H](OC)[C@@H](O[C@H]4C[C@H](OC)[C@@H](NC)[C@H](C)O4)[C@H](C)O3)[C@@H](C)/C=C/C=C3\CO[C@@H]4[C@H](O)C(C)=C[C@@H](C(=O)O1)[C@]34O)O2 | inactive
CCOP(=S)(Oc1cnc(C(C)(C)C)nc1)OC(C)C (stereo not given) | inactive
CSc1nc(NC(C)C)nc(NC(C)C)n1 | inactive
CCOC(=O)CC(SP(=O)(OC)OC)C(=O)OCC (stereo not given) | inactive
CCc1cccc(CC)c1N(COC)C(=O)CCl | inactive
